Assay results reported in ChEMBL document CHEMBL3988442, “University of Dundee, Small-Polar-MMV Screening Library” (2021).
For some assays here: Results with a measured potency or affinity are listed apart.

Experiments:
Set-up in all cases: scale not given: direction of the effect not stated beside the values
[1] = target: Protein translocase subunit SecA (Escherichia coli (strain K12)) (UniProt P10408); experiment: Assay to Identify E. coli SecA ATPase Inhibitors; format: functional; details: 30 µM
Chain of Protein translocase subunit SecA (Escherichia coli (strain K12)) (P10408 whole entry): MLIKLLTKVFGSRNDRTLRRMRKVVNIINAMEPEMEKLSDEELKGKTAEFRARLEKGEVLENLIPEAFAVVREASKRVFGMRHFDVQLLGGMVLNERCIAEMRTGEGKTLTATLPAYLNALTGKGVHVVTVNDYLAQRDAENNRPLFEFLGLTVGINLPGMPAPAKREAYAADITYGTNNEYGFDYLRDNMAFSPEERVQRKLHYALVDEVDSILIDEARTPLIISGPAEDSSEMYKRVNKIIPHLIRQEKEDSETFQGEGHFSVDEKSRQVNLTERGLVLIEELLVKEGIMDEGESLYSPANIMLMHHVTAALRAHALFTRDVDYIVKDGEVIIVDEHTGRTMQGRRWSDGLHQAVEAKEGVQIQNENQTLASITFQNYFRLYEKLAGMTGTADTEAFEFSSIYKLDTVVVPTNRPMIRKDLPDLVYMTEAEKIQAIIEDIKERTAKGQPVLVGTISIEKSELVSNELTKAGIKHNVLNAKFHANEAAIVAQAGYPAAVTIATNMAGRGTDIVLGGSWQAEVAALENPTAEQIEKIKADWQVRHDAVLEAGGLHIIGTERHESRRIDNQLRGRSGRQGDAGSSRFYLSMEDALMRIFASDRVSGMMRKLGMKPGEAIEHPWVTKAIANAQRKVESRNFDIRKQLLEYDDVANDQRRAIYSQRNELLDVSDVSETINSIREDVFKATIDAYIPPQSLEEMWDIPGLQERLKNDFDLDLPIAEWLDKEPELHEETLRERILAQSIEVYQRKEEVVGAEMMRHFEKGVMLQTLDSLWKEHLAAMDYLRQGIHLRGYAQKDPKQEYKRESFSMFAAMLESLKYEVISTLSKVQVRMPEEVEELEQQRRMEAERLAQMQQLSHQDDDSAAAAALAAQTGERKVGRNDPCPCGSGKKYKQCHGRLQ

[2] = target: T1, Ubiquitin-activating enzyme e1, putative (Leishmania donovani (strain BPK282A1)) (UniProt E9BSI1); experiment: Leishmania donovani Ubiquitin Activating Enzyme (LdE1); format: functional; details: 30 µM
T1 sequence (whole entry): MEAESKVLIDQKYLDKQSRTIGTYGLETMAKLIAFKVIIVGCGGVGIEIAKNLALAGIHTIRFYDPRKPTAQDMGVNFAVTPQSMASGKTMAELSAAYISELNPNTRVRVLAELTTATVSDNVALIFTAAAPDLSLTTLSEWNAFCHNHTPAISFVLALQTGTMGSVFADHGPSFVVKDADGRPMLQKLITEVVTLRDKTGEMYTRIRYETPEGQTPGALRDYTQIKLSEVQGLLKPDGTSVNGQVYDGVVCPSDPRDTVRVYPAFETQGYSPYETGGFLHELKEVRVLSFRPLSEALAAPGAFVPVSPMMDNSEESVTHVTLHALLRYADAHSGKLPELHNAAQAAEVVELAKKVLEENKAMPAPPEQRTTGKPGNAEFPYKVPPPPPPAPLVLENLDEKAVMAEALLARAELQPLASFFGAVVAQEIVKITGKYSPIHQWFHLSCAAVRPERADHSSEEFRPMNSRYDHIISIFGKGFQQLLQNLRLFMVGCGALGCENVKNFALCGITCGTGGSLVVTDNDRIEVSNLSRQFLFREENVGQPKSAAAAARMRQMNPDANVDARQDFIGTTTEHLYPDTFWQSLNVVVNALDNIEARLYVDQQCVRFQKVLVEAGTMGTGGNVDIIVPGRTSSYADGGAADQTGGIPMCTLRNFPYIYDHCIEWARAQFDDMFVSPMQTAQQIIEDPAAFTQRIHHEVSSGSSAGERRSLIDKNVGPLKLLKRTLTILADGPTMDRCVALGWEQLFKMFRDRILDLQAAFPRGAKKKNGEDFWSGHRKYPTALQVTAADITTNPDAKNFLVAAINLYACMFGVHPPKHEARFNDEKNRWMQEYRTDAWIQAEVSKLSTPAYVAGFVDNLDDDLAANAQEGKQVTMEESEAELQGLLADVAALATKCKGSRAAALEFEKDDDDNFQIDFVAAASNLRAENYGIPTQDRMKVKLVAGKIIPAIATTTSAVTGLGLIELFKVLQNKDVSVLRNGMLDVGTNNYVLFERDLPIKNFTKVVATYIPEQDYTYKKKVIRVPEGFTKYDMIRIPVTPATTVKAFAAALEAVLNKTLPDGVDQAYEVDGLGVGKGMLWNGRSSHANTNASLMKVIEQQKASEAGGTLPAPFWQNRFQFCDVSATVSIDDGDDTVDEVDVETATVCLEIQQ

[3] = target: AMP-activated protein kinase, AMPK (Homo sapiens) (UniProt P54646+O43741+P54619+Q9UGJ0+Q9Y478+Q13131+Q9UGI9); experiment: AMP-dependent Kinase enzyme assay. An in vitro enzyme assay that detects ADP turnover that is directly proportional to AMPK activity. This uses naive AMPK that is activated during the assay with MK-8722; format: functional; details: 30 µM
[4] = target: Sialic acid-binding Ig-like lectin 9 (Homo sapiens) (UniProt Q9Y336); experiment: Hs-Siglec9 ALPHAscreen SOP 20170721; details: 10 µM
Chain of Sialic acid-binding Ig-like lectin 9 (Homo sapiens) (Q9Y336 whole entry): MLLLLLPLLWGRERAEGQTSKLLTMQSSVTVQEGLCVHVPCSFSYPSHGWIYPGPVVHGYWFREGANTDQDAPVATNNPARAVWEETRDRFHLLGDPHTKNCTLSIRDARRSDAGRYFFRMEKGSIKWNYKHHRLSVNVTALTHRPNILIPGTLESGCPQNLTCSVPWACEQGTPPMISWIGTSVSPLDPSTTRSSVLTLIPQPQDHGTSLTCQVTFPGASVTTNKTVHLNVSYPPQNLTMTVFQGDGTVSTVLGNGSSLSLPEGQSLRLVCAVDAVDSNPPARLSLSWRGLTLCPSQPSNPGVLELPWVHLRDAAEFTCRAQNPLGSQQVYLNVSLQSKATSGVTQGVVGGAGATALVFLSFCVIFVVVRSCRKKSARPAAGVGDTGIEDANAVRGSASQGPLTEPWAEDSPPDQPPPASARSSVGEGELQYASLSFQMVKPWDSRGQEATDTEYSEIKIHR

Trypanosoma cruzi = experiment: Trypanosoma cruzi phosphomannomutase and mannose-1-phosphate guanylyltransferase assay; format: functional; details: 10 µM
[5] = target: T2, Arginase-2, mitochondrial (Homo sapiens) (UniProt P78540); experiment: in vitro enzyme assay to detect the production of urea directly proportional to the activity of Arginase II; format: functional; details: 33.3 µM; note: in the data most compounds retested in dose-response had high values
T2 sequence (whole entry): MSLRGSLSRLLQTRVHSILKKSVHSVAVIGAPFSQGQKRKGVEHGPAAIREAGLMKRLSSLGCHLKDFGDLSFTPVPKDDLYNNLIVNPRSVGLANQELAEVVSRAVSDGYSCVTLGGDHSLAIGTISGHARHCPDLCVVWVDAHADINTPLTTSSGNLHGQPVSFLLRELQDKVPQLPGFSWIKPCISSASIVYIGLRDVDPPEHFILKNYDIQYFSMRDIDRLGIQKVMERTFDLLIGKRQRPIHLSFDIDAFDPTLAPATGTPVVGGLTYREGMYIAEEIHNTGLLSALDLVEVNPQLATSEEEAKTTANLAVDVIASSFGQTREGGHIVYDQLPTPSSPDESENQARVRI

[6] = target: T3, Proteasome subunit beta (Trypanosoma cruzi) (UniProt O96673); experiment: Trypanosoma cruzi proteasome chymotrypsin-like activity (TcProtChymo) assay.; note: in the data most compounds retested in dose-response had high values; format: functional; details: 9.37 µM
T3 sequence (whole entry): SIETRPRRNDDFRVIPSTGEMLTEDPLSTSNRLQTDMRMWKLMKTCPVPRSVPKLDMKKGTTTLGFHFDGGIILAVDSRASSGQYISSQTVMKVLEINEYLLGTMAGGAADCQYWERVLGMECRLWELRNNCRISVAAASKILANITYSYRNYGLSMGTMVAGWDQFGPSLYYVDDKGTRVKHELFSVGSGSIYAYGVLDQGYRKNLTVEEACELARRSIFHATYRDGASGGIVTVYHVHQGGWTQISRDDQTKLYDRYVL

Homo sapiens = species on record: Homo sapiens; experiment: To identify inhibition of the IFN signalling (Jak-Stat) pathway via expression of an eGFP reporter gene under the control of an IFN-stimulated response element (ISRE) containing MxA promoter.; format: functional; details: 30 µM
[7] = target: T4, Tyrosyl-tRNA synthetase, putative (Trypanosoma cruzi (strain CL Brener)) (UniProt Q4DSP6); experiment: Trypanosoma cruzi tyrosyl tRNA synthetase (TcYRS) _High Tyrosine SOP; format: functional; details: 30 µM; note: in the data most compounds retested in dose-response had high values
T4 sequence (whole entry): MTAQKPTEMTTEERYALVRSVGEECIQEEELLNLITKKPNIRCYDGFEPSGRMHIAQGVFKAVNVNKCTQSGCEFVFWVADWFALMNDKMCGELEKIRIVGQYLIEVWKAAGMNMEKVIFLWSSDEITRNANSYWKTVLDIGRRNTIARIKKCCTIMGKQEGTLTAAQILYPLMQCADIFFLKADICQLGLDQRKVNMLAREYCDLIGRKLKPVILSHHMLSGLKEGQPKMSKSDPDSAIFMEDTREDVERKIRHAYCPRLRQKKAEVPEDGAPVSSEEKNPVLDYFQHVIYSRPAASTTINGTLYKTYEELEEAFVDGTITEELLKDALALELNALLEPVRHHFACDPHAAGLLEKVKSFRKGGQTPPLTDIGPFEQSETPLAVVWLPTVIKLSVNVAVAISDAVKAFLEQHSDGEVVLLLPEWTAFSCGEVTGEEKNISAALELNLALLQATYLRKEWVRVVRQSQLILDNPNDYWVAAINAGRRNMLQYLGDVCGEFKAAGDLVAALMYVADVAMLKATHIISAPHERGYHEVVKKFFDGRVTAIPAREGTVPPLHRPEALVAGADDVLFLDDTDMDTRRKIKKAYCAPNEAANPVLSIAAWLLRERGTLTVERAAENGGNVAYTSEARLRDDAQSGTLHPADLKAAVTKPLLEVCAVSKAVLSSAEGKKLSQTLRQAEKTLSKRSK

[8] = target: T4, Tyrosyl-tRNA synthetase, putative (Trypanosoma cruzi (strain CL Brener)); experiment: Trypanosoma cruzi tyrosyl tRNA synthetase (TcYRS) SOP; format: functional; details: 30 µM
[9] = target: Chromo domain-containing protein 1 (Saccharomyces cerevisiae (strain ATCC 204508 / S288c) (Baker's yeast)) (UniProt P32657); experiment: ScCHD-1 Enzyme Inhibition Assay; format: functional; details: 30 µM; note: in the data most compounds retested in dose-response had high values
Chain of Chromo domain-containing protein 1 (Saccharomyces cerevisiae (strain ATCC 204508 / S288c) (Baker's yeast)) (P32657 whole entry, the tested form may be a part): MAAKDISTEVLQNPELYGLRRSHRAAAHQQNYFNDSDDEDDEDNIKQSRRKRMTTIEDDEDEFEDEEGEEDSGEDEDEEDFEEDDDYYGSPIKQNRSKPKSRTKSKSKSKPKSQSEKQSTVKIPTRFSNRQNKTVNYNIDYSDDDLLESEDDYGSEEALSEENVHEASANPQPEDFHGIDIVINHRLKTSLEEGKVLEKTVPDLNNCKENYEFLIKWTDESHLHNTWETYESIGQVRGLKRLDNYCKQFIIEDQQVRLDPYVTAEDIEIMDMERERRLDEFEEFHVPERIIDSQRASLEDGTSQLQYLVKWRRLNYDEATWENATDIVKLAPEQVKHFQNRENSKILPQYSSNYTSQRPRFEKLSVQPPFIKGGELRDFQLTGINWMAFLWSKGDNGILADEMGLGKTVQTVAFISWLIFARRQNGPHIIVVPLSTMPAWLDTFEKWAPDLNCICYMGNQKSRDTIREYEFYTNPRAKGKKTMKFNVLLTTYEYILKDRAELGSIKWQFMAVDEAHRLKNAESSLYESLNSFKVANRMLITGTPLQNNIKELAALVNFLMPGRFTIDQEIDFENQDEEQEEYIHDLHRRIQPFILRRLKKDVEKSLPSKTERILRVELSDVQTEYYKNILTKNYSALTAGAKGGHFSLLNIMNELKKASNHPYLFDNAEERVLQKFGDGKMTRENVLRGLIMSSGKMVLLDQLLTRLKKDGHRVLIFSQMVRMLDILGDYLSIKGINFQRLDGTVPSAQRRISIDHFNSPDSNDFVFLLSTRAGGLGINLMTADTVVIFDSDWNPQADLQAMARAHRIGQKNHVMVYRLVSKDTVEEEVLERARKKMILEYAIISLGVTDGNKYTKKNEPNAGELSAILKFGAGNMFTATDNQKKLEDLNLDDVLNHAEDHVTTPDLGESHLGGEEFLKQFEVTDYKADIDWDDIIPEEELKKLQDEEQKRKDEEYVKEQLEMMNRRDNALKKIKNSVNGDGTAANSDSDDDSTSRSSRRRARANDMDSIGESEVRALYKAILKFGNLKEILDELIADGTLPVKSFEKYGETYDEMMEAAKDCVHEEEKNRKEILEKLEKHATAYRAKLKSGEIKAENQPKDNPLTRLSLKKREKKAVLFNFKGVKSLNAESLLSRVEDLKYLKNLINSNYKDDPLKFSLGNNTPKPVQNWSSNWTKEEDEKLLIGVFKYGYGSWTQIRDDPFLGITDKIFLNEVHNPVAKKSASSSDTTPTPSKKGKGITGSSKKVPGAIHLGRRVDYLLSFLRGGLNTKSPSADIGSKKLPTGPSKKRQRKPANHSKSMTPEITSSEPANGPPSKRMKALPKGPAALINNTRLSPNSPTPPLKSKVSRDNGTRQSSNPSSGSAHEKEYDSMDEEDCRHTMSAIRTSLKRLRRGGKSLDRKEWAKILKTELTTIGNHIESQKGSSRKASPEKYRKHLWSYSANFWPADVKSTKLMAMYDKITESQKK

Row | SMILES | Percent Effect [1] | Percent Effect [2] | Percent Effect [3] | Percent Effect [4] | Percent Effect (Trypanosoma cruzi) | Percent Effect [5] | Percent Effect [6] | Percent Effect (Homo sapiens) | Percent Effect [7] | Percent Effect [8] | Percent Effect [9]
1 | COc1cccc(S(=O)(=O)NC2CNC(=O)C2)c1 (stereo unspecified) | -6% | 2.74% | 3.51% | 9.97% | 6.66% | -1.36% | 2.31% | -0.016% | 4.3% | 12.5% | -5.21%
2 | Cc1cnn(C2CN(CC(=O)NCCc3ccccc3)C2)c1 | -3.73% | -10.5% | 3.48% | 3.23% | 1.21% | -2.16% | -0.254% | 8.21% | 5.42% | 13.6% | 4.88%
3 | Cc1ncc(CN(C)C2CCCN(Cc3noc(C4CC4)n3)C2)s1 (stereo unspecified) | -3.21% | 5.26% | -3.55% | 4.27% | 7.52% | -0.766% | 8.02% | 14.3% | 2.45% | 12.2% | -9.03%
4 | O=C(c1cncc(N2CCC3(CCNCC3)CC2)n1)N1CCCC1 | -4.3% | 18.7% | 1.16% | 15.6% | 5.94% | 33.9% | 23.7% | 12.9% | 7.1% | 21% | -13.4%
5 | CCc1ccc(CNC(=O)NC(C)CN2CCOCC2)s1 (stereo unspecified) | -1.82% | 18.4% | -5.99% | -6.5% | 1.46% | 1.18% | 9.49% | 5.21% | -12.8% | 15.6% | 8.4%
6 | COC(=O)c1ccc(N2CCN(CCN3CCOCC3)C(C)C2)cc1 (stereo unspecified) | -7.58% | 15.8% | -5.32% | 3.41% | -0.467% | -1.8% | 2.96% | -10.7% | 7.39% | 13.6% | -4.27%
7 | COc1ccccc1C(=O)N1CCCC1Cn1cc(C)cn1 (stereo unspecified) | -3.53% | 18.9% | -13.2% | -6.09% | -4.25% | -2.81% | 4.68% | -3.42% | 11.3% | 18.5% | -4.38%
8 | O=C(CC1CN(Cc2ccccc2)CCO1)NC1CCCC1 (stereo unspecified) | -6.09% | 24.3% | -1.42% | 7.65% | 7.62% | 8.33% | 7.35% | 15.4% | 7.92% | 23.2% | -6.96%
9 | CC(C)NC(=O)CS(=O)(=O)Cc1cc(Cl)c2c(c1)OCCO2 | -2.36% | 20.2% | -6.59% | -0.915% | -0.283% | -1.52% | 0.737% | 13.3% | 7.39% | 24.1% | -5.39%
10 | Cn1ncc2c(=O)[nH]c(CN(Cc3ccco3)C3CCCC3)nc21 | -5.65% | 23.4% | -6.78% | 6.27% | 2.81% | -1.42% | 14.7% | 6.82% | 2.91% | 24.4% | -9.65%
11 | Cc1cc(C(=O)NCc2ccnc(N(C)C)c2)c(C)o1 | -4.79% | 23.4% | -3.99% | -6.37% | -5.24% | -1.42% | 8.62% | -12% | 4.85% | 12.2% | -10.6%
12 | O=C(NCC1CC1)C1=NOC2(CCN(Cc3ccc4c(c3)OCO4)C2)C1 (stereo unspecified) | -4.9% | 8% | 8.35% | 5% | -2.51% | -50.4% | 11.1% | 0.899% | 0% | -17.5% | -6.02%
13 | Cc1cnn(CCC(=O)N2C[C@H]3CC[C@@H]2CN(CC(=O)N(C)C)C3)c1 | 0.243% | 13.5% | -6.36% | 7.46% | 7.34% | 1.91% | 17.6% | 5.29% | 5.82% | 17.1% | -2.52%
14 | CN(Cc1ccsc1)C(=O)Nc1cccnc1N1CCCC1 | -9.81% | 7.89% | -31.4% | -9.07% | -7.38% | 0.719% | 2.62% | 6.49% | -1.48% | 3.7% | -2.06%
15 | Cc1nc(CN(C)C2CCN(Cc3sc(C)nc3C)C2)no1 (stereo unspecified) | -3.5% | 7.89% | -14.6% | 4.01% | 7.38% | 0% | 20.6% | 2.16% | 4.43% | 11.1% | -3.08%
16 | CCN(CCn1cccn1)Cc1nc(-c2ccccc2F)oc1C | -1.08% | -6.94% | -5.26% | -5.94% | -0.68% | -0.883% | 5.61% | 7.62% | 1.05% | 0% | 2.51%
